From PubChem BioAssay (NCATS)
Unmarked numbers belong to inactive results. Results filed as inconclusive are left out. The source made the active and inactive calls. Unless noted, calls come from the whole dose curve; as a rule, active = well fitted curve in either direction with a large enough effect (not every such curve was filed as active); inconclusive = small, poorly fitted or top-dose-only effect, or another doubt; inactive = flat fitted curve, though single readings scatter.

Legend:
[1] = target: Lysosomal acid glucosylceramidase (Homo sapiens) (UniProt P04062); test: Glucocerebrosidase-p2 (AID 348; in the data active = potency below about 10 µM; note: potency is the fitted concentration of half-maximal effect); conditions: purified GBA, blue fluorogenic substrate, 40 min
Lysosomal acid glucosylceramidase (Homo sapiens), sequence (P04062 whole entry, looked up): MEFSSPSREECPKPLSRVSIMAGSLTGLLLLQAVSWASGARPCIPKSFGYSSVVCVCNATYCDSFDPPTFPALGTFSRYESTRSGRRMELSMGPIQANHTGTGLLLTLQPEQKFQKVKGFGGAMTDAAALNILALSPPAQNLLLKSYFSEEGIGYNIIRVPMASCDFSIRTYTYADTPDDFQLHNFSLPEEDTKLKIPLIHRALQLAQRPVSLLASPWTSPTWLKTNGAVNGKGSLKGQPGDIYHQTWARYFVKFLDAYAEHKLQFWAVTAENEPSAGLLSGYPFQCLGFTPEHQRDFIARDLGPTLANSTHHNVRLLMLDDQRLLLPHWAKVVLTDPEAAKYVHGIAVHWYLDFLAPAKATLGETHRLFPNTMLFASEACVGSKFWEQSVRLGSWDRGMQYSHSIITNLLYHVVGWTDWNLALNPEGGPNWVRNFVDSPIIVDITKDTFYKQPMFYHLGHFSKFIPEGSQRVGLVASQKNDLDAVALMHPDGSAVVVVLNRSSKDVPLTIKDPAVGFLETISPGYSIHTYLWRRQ
Outline: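 Compounds titrated from 0.6 nM upwards against 0.2 nM enzyme in pH 5.9 citric acid/KH2PO4, taurocholate, tween-20; blue fluorogenic substrate 80 uM, 40 min room temperature, stopped and read Ex 365/Em 440 for AC50.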

[2] = AP1 Signaling Pathway (AID 357); conditions: ME-180 AP-1-bla reporter, EGF-induced, beta-lactamase ratio, 5 h; at 7.69 µM (top of the series) unless noted;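 note: ME-180 reporter cells stimulated with EGF at its EC50 level; % is set by controls: 0 for no effect and ±100 for the full control effect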
Outline: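 Cells are seeded overnight, exposed to compound titrations and an EC50 level of EGF for 5 hours at 37 °C, then loaded with CCF4 dye for 2.5 hours. Beta-lactamase activity under the AP-1 element is read as a blue/green ratio.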

[3] = target: Cytochrome P450 1A2 (Homo sapiens) (UniProt P05177); test: p450-cyp1a2 (AID 410; calls by dose curve; note: potency is the fitted concentration of half-maximal effect;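 for activity change, negative = inhibition: -100% = full effect of reference inhibitor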); conditions: recombinant CYP1A2, luciferin-ME demethylation, luminescence; series mostly up to 11.4 µM
Cytochrome P450 1A2 (Homo sapiens), sequence (P05177 whole entry, looked up): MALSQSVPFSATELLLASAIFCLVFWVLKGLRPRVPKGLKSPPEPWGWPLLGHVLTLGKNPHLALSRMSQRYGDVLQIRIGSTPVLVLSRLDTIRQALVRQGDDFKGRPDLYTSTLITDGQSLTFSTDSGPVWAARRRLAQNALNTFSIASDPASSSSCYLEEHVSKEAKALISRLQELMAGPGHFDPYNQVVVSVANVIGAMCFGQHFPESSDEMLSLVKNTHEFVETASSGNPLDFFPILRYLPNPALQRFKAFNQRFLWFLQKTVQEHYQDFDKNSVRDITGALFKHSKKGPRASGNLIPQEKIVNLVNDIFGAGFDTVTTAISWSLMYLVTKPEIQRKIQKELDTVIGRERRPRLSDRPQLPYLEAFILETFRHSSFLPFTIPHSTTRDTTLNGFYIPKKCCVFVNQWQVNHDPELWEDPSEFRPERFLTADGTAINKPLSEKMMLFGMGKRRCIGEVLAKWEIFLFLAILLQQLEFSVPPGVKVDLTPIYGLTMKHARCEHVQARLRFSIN
Outline: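 20nM CYP1A2 with 100uM Luciferin-ME (at Km) in 100mM KPO4; compound preincubated 10 min, NADPH regeneration added, 60 min at room temperature. Luciferin quantified by luminescence after detection reagent; normalized to 57 uM furafylline.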

[4] = NFAT Signaling Pathway (AID 444); conditions: Jurkat NFAT-bla M1, carbachol, beta-lactamase ratio, 5 h; at 7.69 µM (top of the series) unless noted;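 note: carbachol stimulus at about its EC50 of 1 µM final; % is set by controls: 0 for no effect and ±100 for the full control effect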
Outline: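 Jurkat cells carrying an NFAT-driven β-lactamase reporter and co-transfected muscarinic M1 receptor were treated with compound plus carbachol (1 uM final, an EC50 level) for 5 h at 37 °C. CCF4 loading followed for 1 h at RT; 460/530 nm ratio gave %activity.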

[5] = Stat Signaling Pathway (AID 446); conditions: ME-180 (cervical carcinoma) SIE beta-lactamase reporter, IL-6 stimulated, 5 h; at 7.69 µM (top of the series) unless noted;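 note: ME-180 cervical cancer cells given 40 pM IL-6 alongside compound; SIE-controlled beta-lactamase reporter measured as 460/530 nm FRET emission ratio; % is set by controls: 0 for no effect and ±100 for the full control effect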
Outline: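 IL-6/STAT signaling read in ME-180 cells via an SIE beta-lactamase reporter. Stimulus was 40 pM IL-6 (its AC50) for 5 hrs, so both activation and inhibition register.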

[6] = target: Glucocorticoid receptor (Homo sapiens) (UniProt P04150); test: GR-GFP Redistribution (AID 450;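 active = compounds whose dose series gives a full or clear partial fitted curve of increased nuclear translocation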; note: potency is the fitted concentration of half-maximal effect); conditions: U2OS GR-GFP nuclear translocation, laser cytometry, 2 h
Glucocorticoid receptor (Homo sapiens), sequence (P04150 whole entry, looked up, the tested form may be a part): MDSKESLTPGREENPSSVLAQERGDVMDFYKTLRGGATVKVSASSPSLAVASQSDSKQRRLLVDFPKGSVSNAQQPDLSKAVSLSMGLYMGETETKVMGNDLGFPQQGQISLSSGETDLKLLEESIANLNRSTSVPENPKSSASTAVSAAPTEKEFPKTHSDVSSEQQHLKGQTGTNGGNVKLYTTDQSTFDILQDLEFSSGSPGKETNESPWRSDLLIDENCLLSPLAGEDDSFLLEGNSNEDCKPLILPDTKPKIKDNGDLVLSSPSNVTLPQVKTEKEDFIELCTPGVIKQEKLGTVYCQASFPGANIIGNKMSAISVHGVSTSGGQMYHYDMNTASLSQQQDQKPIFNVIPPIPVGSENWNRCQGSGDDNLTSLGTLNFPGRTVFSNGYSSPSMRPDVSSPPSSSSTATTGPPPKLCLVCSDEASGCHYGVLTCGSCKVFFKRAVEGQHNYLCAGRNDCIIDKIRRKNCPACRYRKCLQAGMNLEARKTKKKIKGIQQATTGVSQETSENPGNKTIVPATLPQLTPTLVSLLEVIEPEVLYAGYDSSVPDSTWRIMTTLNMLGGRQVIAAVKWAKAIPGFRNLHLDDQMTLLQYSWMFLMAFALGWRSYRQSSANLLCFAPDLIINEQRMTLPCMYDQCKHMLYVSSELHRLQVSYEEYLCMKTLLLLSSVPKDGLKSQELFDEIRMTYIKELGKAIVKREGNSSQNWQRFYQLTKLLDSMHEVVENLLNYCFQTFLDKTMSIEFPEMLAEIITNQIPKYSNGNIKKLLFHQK

[7] = target: Glucocorticoid receptor (Homo sapiens) (UniProt P04150); test: GR-EFC Redistribution (AID 451; calls by dose curve; note: potency is the fitted concentration of half-maximal effect); conditions: CHO-K1 GR-EFC translocation, beta-gal luminescence, 2 h
Outline: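 CHO-K1 cells stably expressing nuclear-localized β-gal enzyme acceptor and GR fused C-terminally to the enzyme donor fragment; ligand-driven nuclear translocation restores β-gal by complementation. Compounds titrated up to 46 uM final, 2 h at 37 °C; luminescence read.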

[8] = target: Mitogen-activated protein kinase 10 (Mus musculus) (UniProt Q61831); test: JNK3 AlphaScreen Assay (AID 530); conditions: JNK3 lysate, c-Jun phosphorylation; series mostly up to 11.4 µM;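 note: kinase came from lysate of stimulated human HepG2 cells; signal reports phosphorylation of biotinylated GST-cJun 1-79 at Ser73 with 10 µM ATP; % is set by controls: 0 for no effect and ±100 for the full control effect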
Outline: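 Inhibitors reduce antibody binding to phosphorylated biotin-cJun, lowering AlphaScreen luminescence. Lysates from HepG2 cells pre-activated by IL-1beta plus TNF-alpha supplied JNK3; compounds were titrated.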

[9] = target: 3',5'-cyclic-AMP phosphodiesterase 4B (Homo sapiens) (UniProt Q07343); test: qHTS Assay for Inhibitors of PDE-IV (AID 607; active = well fitted activation curve with a large enough effect in the main read-out, with a control signal flat, not every such curve was filed as active; note: % of control where 0% means no effect); conditions: HEK293 ACTOne CNG channel cells, membrane potential fluorescence; series mostly up to 22.9 µM
3',5'-cyclic-AMP phosphodiesterase 4B (Homo sapiens), sequence (Q07343 whole entry, looked up): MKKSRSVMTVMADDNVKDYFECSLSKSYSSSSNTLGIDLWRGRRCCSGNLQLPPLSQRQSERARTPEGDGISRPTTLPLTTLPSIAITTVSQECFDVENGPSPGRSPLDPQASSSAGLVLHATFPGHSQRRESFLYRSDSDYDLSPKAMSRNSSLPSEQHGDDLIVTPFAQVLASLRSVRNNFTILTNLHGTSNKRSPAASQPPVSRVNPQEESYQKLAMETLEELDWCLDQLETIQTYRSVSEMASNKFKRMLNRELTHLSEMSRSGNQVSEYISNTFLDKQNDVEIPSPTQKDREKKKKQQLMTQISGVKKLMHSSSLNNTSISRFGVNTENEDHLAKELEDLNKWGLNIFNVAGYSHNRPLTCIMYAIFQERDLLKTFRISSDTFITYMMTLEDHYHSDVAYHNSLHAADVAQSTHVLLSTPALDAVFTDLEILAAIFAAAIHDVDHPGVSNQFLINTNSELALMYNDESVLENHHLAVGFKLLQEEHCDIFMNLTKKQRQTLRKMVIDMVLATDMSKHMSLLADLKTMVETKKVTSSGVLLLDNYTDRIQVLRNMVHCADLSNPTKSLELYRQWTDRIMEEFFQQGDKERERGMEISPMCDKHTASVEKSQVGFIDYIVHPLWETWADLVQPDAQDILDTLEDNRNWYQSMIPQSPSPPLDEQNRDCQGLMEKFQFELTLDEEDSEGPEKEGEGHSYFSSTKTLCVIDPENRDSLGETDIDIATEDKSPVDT
Outline: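 Live HEK293 cells with a modified cyclic nucleotide-gated (CNG) channel report intracellular cAMP via membrane-potential dye fluorescence (ex 535/em 590 nm). Endogenous PDE-IV was targeted. Compounds were tested at up to 22.9 uM final; RO 20-1724 100 uM served as control.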

SMILES | Potency [1] [µM] | activity change, negative = inhibition [2] [%] | Potency [3] | activity change, negative = inhibition [4] | activity, negative = inhibition [5] [%] | Potency [6] [µM] | Potency [7] [µM] | Potency [8] | Potency [9] | activity change, negative = inhibition [3]
O=C(O)CCC(=O)c1ccc2sc3ccccc3c2c1 | > 11.4 | 3.02 | 3.98 µM (active) | 7.45% | -12.2 | > 46 | > 9.22 | inactive | inactive | 
CC1=C(CC[C@H](C)CO)O[C@@H]2C[C@@H]3[C@H]4CC[C@H]5C[C@@H](O)CC[C@]5(C)[C@@H]4CC(=O)[C@@]3(C)[C@@H]12 | > 11.4 | 12.3 |  | -4.84% | -18.7 | > 46 | > 9.22 | inactive | inactive | -21.1% [at 2.29 µM]
O=C(O)[C@@H](O)c1ccc(F)cc1 | > 11.4 | 26.9 | inactive | 11% | 8.22 | > 46 | > 9.22 | inactive | inactive | 
N[C@@H](Cc1[nH]nc2ccccc12)C(=O)O | > 11.4 | 5.54 | inactive | -12.5% | -0.642 | > 46 | > 9.22 | inactive | inactive | 
Nc1cccc2cc(S(=O)(=O)Nc3ccc(C(=O)O)cc3)ccc12 | > 11.4 | -0.623 | inactive | 12.7% | -1.24 | > 46 | > 9.22 | inactive | inactive | 
O=C(O)CSc1cc(-c2ccccc2)nc2ccccc12 | > 11.4 | 4.39 |  | 10.2% | -6.65 | > 46 | > 9.22 | inactive | inactive | -4.7% [at 2.29 µM]
O=C(O)CSc1nnc2c3ccccc3c3ccccc3c2n1 | > 11.4 | -9.84 | 0.0794 µM (active) | 22.2% | 10.3 | > 46 | > 9.22 | inactive | inactive | 
N[C@H](C(=O)O)[C@@H](O)c1cnc[nH]1 | > 11.4 | 6.1 | inactive | -4.22% | 2.54 | > 46 | > 9.22 | inactive | inactive | 
OC[C@@H](O)CNc1ncnc2ccccc12 | > 11.4 | -1.31 | inactive | 9.96% | 2.66 | > 46 | > 9.22 | inactive | inactive | 
O=C(O)CNc1ccc(C(=O)O)cc1 | > 11.4 | -2.61 | inactive | 12.8% | 6.8 | > 46 | > 9.22 | inactive | inactive | 
Nc1nc2c(c(=O)[nH]1)N[C@H](CCNc1ccc(C(=O)O)cc1)CN2 | > 11.4 | -0.0764 | inactive | 14.5% | -3.77 | > 46 | > 9.22 | inactive | inactive | 
Cc1cc2ccc(OC(=O)c3ccc(N=C(N)N)cc3)cc2oc1=O | > 11.4 | 5.35 | 2.51 µM (active) | -22.4% | -1.77 | > 46 | > 9.22 | inactive | inactive | 
Nc1nc2c(ncn2[C@@H]2C=C[C@@H](CO)C2)c(=O)[nH]1 | > 11.4 | 2.92 | inactive | 10.3% | 5.37 | > 46 | > 9.22 | inactive | inactive | 
O=C(O)c1nn(-c2ccccc2-c2n[nH]c(=O)[nH]c2=O)c(=O)[nH]c1=O | > 11.4 | 1.66 | inactive | 18.8% | 6.32 | > 46 | > 9.22 | inactive | inactive | 
O=C(O)c1nn(-c2ccc(Cl)cc2)c2c1C(=O)c1ccccc1C2=O | > 11.4 | -2.08 | 0.251 µM (active) | -17.6% | 2.2 | > 46 | > 9.22 | inactive | inactive | 
c1ccc(C(CCN2CC3CCC(CC3)C2)c2ccccc2)cc1 | > 11.4 | 2.88 | inactive | -81.8% (active) | 0.0517 | > 46 | > 9.22 | inactive | inactive | 
